Assay outcomes (PubChem BioAssay)
S2 tox: Viability Counterscreen for Primary qHTS for Inhibitors of ATXN expression. S2 cells (HEK-293 line with an ATXN2-luciferase reporter) viability, CellTiter-Fluor protease fluorescence, 24 h. Potency, µM (series often up to 56.7 µM), hits mostly cytotoxic. 0.49% of 400,000 active. AID 651635, 2014; further: nearly all actives have a fitted effect of over 40% in size
HT1080NT lethal: qHTS for induction of synthetic lethality in tumor cells producing 2HG: qHTS for the HT-1080-NT fibrosarcoma cell line | HT-1080-NT fibrosarcoma viability, CellTiter-Glo ATP luminescence, 48 h | Potency, µM (series often up to 46.1 µM), hits mostly cytotoxic | 1.6% of 360,000 active | AID 686970, 2013;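 further: NT is the 2HG producing partner of a matched IDH1 knockdown line; nearly all actives have a fitted effect of over 55% in size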
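Compounds were tested in concentration-response format on HT-1080-NT cells for 48 hours at 37 degrees C. Cell viability came from CellTiter-Glo luminescence; curves were classified by r2, response magnitude and activity.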
KB-V1 MDR tox: qHTS assay for MDR1-selective chemotherapeutics: Primary screen using the drug-selected MDR subline cells KB-V1 | AID 1347076, 2019 | 3.4% of 400,000 active | KB-V1 MDR cells viability, CellTiter-Glo, 72 h | Potency, µM (highest dose often 46.1 µM), usual class: cytotoxic; further: nearly all actives have a fitted effect of over 60% in size
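Potencies derive from concentration-effect curves fitted to normalized luminescence (CellTiter-Glo) of KB-V1 cells treated for 72 h at 37 degrees C in phenol-red-free DMEM containing 10% FBS.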
HT1080 IDH1KD tx: qHTS for induction of synthetic lethality in tumor cells producing 2HG: qHTS for the HT-1080-IDH1KD cell line; HT-1080 IDH1 knockdown viability, ATP luminescence, 48 h; Potency, µM (highest dose often 46.1 µM), hits mostly cytotoxic; 2% of 360,000 active
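Luminescent ATP read-out (CellTiter-Glo, 10 min at room temperature) after 48 h compound exposure at 37 °C gave viability of IDH1-knockdown HT-1080 cells. Activity was normalised to DMSO and cell-free wells, then fitted as concentration-response curves.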
KB-3-1 tox: qHTS assay for MDR1-selective chemotherapeutics: Primary screen using the parental adenocarcinoma cell KB-3-1; KB-3-1 viability, CellTiter-Glo ATP luminescence, 72 h; Potency, µM (highest dose often 46.1 µM), actives largely listed as cytotoxic; 1.4% of 400,000 active; AID 1347075, 2019; further: nearly all actives have a fitted effect of over 60% in size
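Using CellTiter-Glo luminescence, growth of non-resistant KB-3-1 adenocarcinoma cells is assessed 72 h after pin-tool compound addition at 37 °C. Normalized responses across the concentration series yield fitted curves.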
ATXN2 expr inh: Primary qHTS for Inhibitors of ATXN expression; HEK-293 ATXN2-luciferase reporter, luminescence, 24 h; Potency, µM (titrated, usually from 57 µM), usual class: inhibitors; 0.72% of 360,000 active; further: nearly all actives have a fitted effect of over 55% in size
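qHTS (up to 57 uM final) was run with 24 h compound exposure of reporter cells at 37 °C. Each well was multiplexed: SteadyGlo luminescence measured ATXN2-luciferase expression after a fluorogenic Gly-Phe-AFC viability readout (25 uM final).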
A number is an active result; ! = a repeat was not active; [ ] = dose if it differs, or a comment. Compounds with a hit are over-represented: about 6.2% of the library has one in this group of screens. The call rests on the fitted dose curve; in most records, active means well fitted curve in the direction sought with a large enough effect; inconclusive means small, poorly fitted or top-dose-only effect, or another doubt; inactive means no such curve, though single readings can be large; an effect the other way counts as inactive or inconclusive.

Results for C=Cn1cc(CNC[C@H]2O[C@@H](n3cnc4c(=O)[nH]c(N)nc43)[C@H](O)[C@@H]2O)c(C)n1 ?
S2 tox: inactive; HT1080NT lethal: inactive; KB-V1 MDR tox: inactive; HT1080 IDH1KD tx: inactive; KB-3-1 tox: inactive; ATXN2 expr inh: inactive

Results for Cc1cc(C)c(C#N)c(Sc2nc(C)c([N+](=O)[O-])c(C)c2C#N)n1 ?
S2 tox: 20µM; HT1080NT lethal: 16µM; KB-V1 MDR tox: inactive; HT1080 IDH1KD tx: 4.6µM; KB-3-1 tox: inconclusive; ATXN2 expr inh: 22µM

How did COc1ccc(OC)c(CN2CCN(C(=O)c3ccc(F)cc3)CC2)c1 do in these assays?
S2 tox: inactive; HT1080NT lethal: inactive; KB-V1 MDR tox: inactive; HT1080 IDH1KD tx: inactive; KB-3-1 tox: inactive; ATXN2 expr inh: inactive

Results for CCCC(=O)NC(c1ccc(N(C)C)cc1)c1ccc2cccnc2c1O (stereo unspecified) ?
S2 tox: inactive; HT1080NT lethal: inconclusive; KB-V1 MDR tox: inactive; HT1080 IDH1KD tx: inconclusive; KB-3-1 tox: inconclusive; ATXN2 expr inh: inconclusive

How did COc1ccc(C2CC(O)(c3ccccc3)Oc3cc(OC)c(OC)c(OC)c32)cc1 (stereo unspecified) do in these assays?
S2 tox: inconclusive; HT1080NT lethal: inactive; KB-V1 MDR tox: inactive; HT1080 IDH1KD tx: inactive; KB-3-1 tox: inactive; ATXN2 expr inh: inactive

What do the screens show for `Cc1ccc2c(c1)N(S(=O)(=O)c1cc(-c3onc(C)c3C)ccc1C)CCO2`?
S2 tox: inactive; HT1080NT lethal: inconclusive; KB-V1 MDR tox: inconclusive; HT1080 IDH1KD tx: inconclusive; KB-3-1 tox: 23µM; ATXN2 expr inh: inconclusive

How did CCC1CN(CCNC(=O)c2cccc3nccnc23)Cc2cc(OC)ccc2O1 (stereo unspecified) do in these assays?
S2 tox: inactive

What do the screens show for `CCC1CN(CCNC(=O)c2ccc(C#CC(C)(C)O)cc2)Cc2cc(OC)ccc2O1` (stereo unspecified)?
S2 tox: inactive

Results for Cn1c(=NC(=O)CN2C(=O)C3CC=CCC3C2=O)sc2ccccc21 (stereo unspecified) ?
S2 tox: inconclusive; HT1080NT lethal: inactive; KB-V1 MDR tox: 5.2µM!; HT1080 IDH1KD tx: inactive; KB-3-1 tox: inactive; ATXN2 expr inh: inactive

How did COc1ccc(NC(=O)C2=C(C)Nc3nc(SCc4ccccc4C)nn3C2c2cc(OC)c(O)c(OC)c2)cc1 (stereo unspecified) do in these assays?
S2 tox: inactive; KB-V1 MDR tox: inactive; KB-3-1 tox: inactive; ATXN2 expr inh: inactive

How did CC(O)(CS(=O)(=O)Cc1ccccc1)C(=O)Nc1cccc(C(F)(F)F)c1 (stereo unspecified) do in these assays?
S2 tox: inactive; HT1080NT lethal: inactive; KB-V1 MDR tox: 15µM; HT1080 IDH1KD tx: inconclusive; KB-3-1 tox: inactive; ATXN2 expr inh: inactive

What do the screens show for `COc1ccc2cc(CN(CC3CCCO3)C(=S)Nc3ccccc3)c(=O)[nH]c2c1` (stereo unspecified)?
S2 tox: inactive; HT1080NT lethal: 25.9µM; KB-V1 MDR tox: 20.6µM; HT1080 IDH1KD tx: 14.6µM; KB-3-1 tox: 5.8µM; ATXN2 expr inh: inactive

What do the screens show for `CCc1cc2c(=O)c(-c3cnn(-c4ccccc4)c3)c(C)oc2cc1OCC(=O)Nc1cccc(C)c1`?
S2 tox: 1.8µM; HT1080NT lethal: inactive; KB-V1 MDR tox: inconclusive; HT1080 IDH1KD tx: inactive; KB-3-1 tox: inconclusive; ATXN2 expr inh: inconclusive

What do the screens show for `COC(=O)CSC1=C(C#N)C(c2ccccc2)CC(=O)N1` (stereo unspecified)?
S2 tox: inactive; HT1080NT lethal: inconclusive; KB-V1 MDR tox: 18.4µM; HT1080 IDH1KD tx: inactive; KB-3-1 tox: inconclusive; ATXN2 expr inh: inactive

What do the screens show for `Cc1ccc(-c2cc3c(nn2)-c2ccccc2C3=O)cc1`?
S2 tox: inactive; HT1080NT lethal: inconclusive; KB-V1 MDR tox: inconclusive; HT1080 IDH1KD tx: inconclusive; KB-3-1 tox: inactive; ATXN2 expr inh: 3.5µM

Results for O=C(NCc1ccccc1)c1cc(C2COCCN2C(=O)c2ccccc2)on1 (stereo unspecified) ?
S2 tox: inactive; HT1080NT lethal: inconclusive; KB-V1 MDR tox: inactive; HT1080 IDH1KD tx: inactive; KB-3-1 tox: inactive; ATXN2 expr inh: inactive

Results for C/C(=N/Nc1nc(-c2ccccc2)cc(-c2ccc(F)cc2)n1)c1cccc(N)c1 ?
S2 tox: inactive; HT1080NT lethal: inconclusive; KB-V1 MDR tox: 5.2µM; HT1080 IDH1KD tx: inconclusive; KB-3-1 tox: inconclusive; ATXN2 expr inh: inactive

What do the screens show for `COc1ccc(NS(=O)(=O)c2cccc(C(=O)N3CCN(C/C=C/c4ccccc4)CC3)c2)cc1`?
S2 tox: inconclusive; HT1080NT lethal: inactive; KB-V1 MDR tox: inconclusive; HT1080 IDH1KD tx: inactive; KB-3-1 tox: inactive

What do the screens show for `Cc1ccc(S(=O)(=O)c2c(O)cc(C)c(NS(=O)(=O)c3ccc(Br)cc3)c2C)cc1`?
S2 tox: inactive; KB-V1 MDR tox: inconclusive; KB-3-1 tox: inconclusive; ATXN2 expr inh: inconclusive

Results for O=C(Nc1ccc2nc(-c3cccs3)c(-c3cccs3)nc2c1)N1CCOCC1 ?
S2 tox: inactive; HT1080NT lethal: inactive; KB-V1 MDR tox: 16.4µM; HT1080 IDH1KD tx: inconclusive; KB-3-1 tox: inactive; ATXN2 expr inh: inactive

How did COc1cccc(N2CCN(C(=O)c3ccc(CS(=O)c4ccccc4C)o3)CC2)c1 (stereo unspecified) do in these assays?
S2 tox: inactive; HT1080NT lethal: 0.46µM; KB-V1 MDR tox: inconclusive; HT1080 IDH1KD tx: 0.73µM; KB-3-1 tox: 1µM; ATXN2 expr inh: inactive

How did CC(C)(C)c1ccc(NC(=O)N2CCN(c3ccc([N+](=O)[O-])cn3)CC2)cc1 do in these assays?
S2 tox: inactive; HT1080NT lethal: inconclusive; KB-V1 MDR tox: inconclusive; HT1080 IDH1KD tx: 23.1µM; KB-3-1 tox: inconclusive; ATXN2 expr inh: inactive

Results for COc1ccc(NC(=O)c2nc(S(C)(=O)=O)ncc2N(Cc2ccc(C)cc2)Cc2ccco2)cc1Cl ?
S2 tox: inactive; KB-V1 MDR tox: inactive; KB-3-1 tox: inactive; ATXN2 expr inh: inactive

What do the screens show for `COc1ccc(N2CCN(C(=O)c3ccc(-n4nc(C)cc4C)cc3)CC2)cc1`?
S2 tox: inactive; HT1080NT lethal: inactive; KB-V1 MDR tox: 16µM; HT1080 IDH1KD tx: inactive; KB-3-1 tox: inactive; ATXN2 expr inh: inactive

What do the screens show for `CC1C(=O)N(Cc2cn(CCC3OCCCO3)nn2)CCS(=O)(=O)N1Cc1ccc(-c2ccccc2)cc1` (stereo unspecified)?
S2 tox: inactive; HT1080NT lethal: inactive; KB-V1 MDR tox: inactive; HT1080 IDH1KD tx: inactive; KB-3-1 tox: inactive; ATXN2 expr inh: inactive

How did Cc1sc2ncn(CC(=O)NCC(=O)N(C)C3CCCCC3)c(=O)c2c1C do in these assays?
S2 tox: inactive; HT1080NT lethal: inactive; KB-V1 MDR tox: 23µM; HT1080 IDH1KD tx: inactive; KB-3-1 tox: inactive; ATXN2 expr inh: inactive
